This is an account of results in PubChem BioAssay (NCATS).

Inconclusive results are not listed. Activity calls are given as the source filed them. Unless noted, calls come from the whole dose curve.

Test [1] concerns the target Bile acid receptor (Homo sapiens) (UniProt Q96RI1). Put plainly: qHTS assay for small molecule antagonists of farnesoid X receptor signaling (AID 588526). Note: potency is the fitted concentration of half-maximal effect. Summed up:
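Beta-lactamase reporter antagonist mode: HEK293T FXR-UAS-bla cells, titrated compound, CDCA stimulation, 16 h 37 C, CCF4 dye 2 h RT. Data normalized to CDCA 50 uM and DMSO; Hill-fit IC50.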
Background: Quantitative high-throughput screening tests each substance at several concentrations.

The target is the same in test [2]. The test can be described thus: qHTS assay for small molecule agonists of farnesoid X receptor signaling (AID 588527).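 Note: series mostly up to about 77 µM; 0% = vehicle basal and 100% = reference agonist.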 The following applies: HEK293T FXR-UAS-bla, beta-lactamase ratio, 16 h; activation: stronger effect = higher value. An outline of the steps: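 Quantitative HTS used FXR-UAS-bla HEK293T cells with 16 h compound incubation at 37 C. EC50 values came from concentration-response curves normalized to chenodeoxycholic acid.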

Test [3] is described as follows: qHTS assay for small molecule antagonists of peroxisome proliferator-activated receptor delta signaling (AID 588535; active = well fitted inhibition curve with a large enough effect in the signal ratio, with a control signal flat, not every such curve was filed as active; the % refers to the signal ratio;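 for max response: cells co-treated with a PPAR-delta agonist as stimulator during compound exposure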). The following applies: HEK293T PPARd-UAS-bla, beta-lactamase FRET ratio, 18 h; 460 nm channel. An outline of the steps:
(§1)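 HEK293T PPAR-delta-UAS-bla cells, 4000/well, 2% charcoal/dextran FBS; 5 h 37 C; cpd titration; 18 h 37 C; CCF4 2 h RT; FI 460/530 nm; Hill fit → IC50, efficacy.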

Test [4] concerns the target Peroxisome proliferator-activated receptor delta (Homo sapiens) (UniProt Q03181). Described as above. An outline of the steps: as §1
In test [5] the target is Vitamin D3 receptor (Homo sapiens) (UniProt P11473). Put plainly: qHTS assay for small molecule agonists of vitamin D receptor signaling (AID 588543).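 Note: 0% = DMSO basal and 100% = reference agonist control.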 An outline of the steps: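 Reporter cells (HEK293T, VDR-UAS-bla) were seeded in medium with 2% charcoal-stripped serum and incubated 5 h, then compounds in concentration series were added for 16 h at 37 °C. Stimulation was scaled between DMSO basal and 50 nM 1α,25-dihydroxyvitamin D3.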
Sequence of Vitamin D3 receptor (Homo sapiens) (P11473 whole entry, looked up): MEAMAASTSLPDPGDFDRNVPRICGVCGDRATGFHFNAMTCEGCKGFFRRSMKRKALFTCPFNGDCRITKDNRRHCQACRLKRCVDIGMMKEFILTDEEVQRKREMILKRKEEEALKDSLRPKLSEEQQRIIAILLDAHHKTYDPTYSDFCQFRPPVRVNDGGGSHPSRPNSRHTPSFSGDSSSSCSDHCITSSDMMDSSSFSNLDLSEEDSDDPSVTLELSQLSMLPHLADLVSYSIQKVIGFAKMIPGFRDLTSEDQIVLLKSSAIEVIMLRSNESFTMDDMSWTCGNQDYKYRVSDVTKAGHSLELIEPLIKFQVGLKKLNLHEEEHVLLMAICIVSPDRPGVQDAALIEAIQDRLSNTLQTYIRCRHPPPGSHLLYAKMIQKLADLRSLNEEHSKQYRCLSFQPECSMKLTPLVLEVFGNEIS

Test [6] concerns the target Retinoic acid receptor RXR-alpha (Homo sapiens) (UniProt P19793). Put plainly: qHTS assay for small molecule agonists of retinoid X receptor alpha signaling (AID 588544).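 For activation: 0% = DMSO basal wells and 100% = reference agonist.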 Note: potency is the fitted concentration of half-maximal effect.
Test [7] addresses Thyroid hormone receptor beta (Homo sapiens) (UniProt P10828). Put plainly: qHTS assay for small molecule agonists of thyroid hormone receptor beta signaling (AID 588545).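 Note: 0% = DMSO only and 100% = 10 nM T3.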 Summed up: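 Beta-lactamase reporter activity under TR response element control is measured in HEK 293 cells after 18 hrs compound exposure. Signal is ratiometric CCF4 fluorescence, 460/530 nm.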
The nature of test [8]: qHTS assay for small molecule antagonists of retinoid X receptor alpha signaling (AID 588546; active = well fitted inhibition curve with a large enough effect in the signal ratio, with a control signal flat, not every such curve was filed as active; the % refers to the signal ratio;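 note: cells stimulated with 9-cis-retinoic acid as agonist; % is set by controls: 0 for no effect and ±100 for the full control effect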). The following applies: HEK293T RXRa-UAS-bla, beta-lactamase ratio, antagonist mode; measured here: W530 green channel, cytotoxicity proxy. Summed up:
(§2)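 Beta-lactamase reporter inhibition, read as CCF4 fluorescence ratio (ex 405, em 460/530 nm) after 2 h at RT. HEK293T UAS-bla cells, 2500/well, were stimulated with 9-cis-RA at 500 or 100 nM final alongside test compound for 18 h at 37 C.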

Test [9] concerns the target Retinoic acid receptor RXR-alpha (Homo sapiens) (UniProt P19793). Described as above. Particulars: HEK293T RXRa-UAS-bla, beta-lactamase ratio, antagonist mode. Summed up: as §2
Test [10] deals with Thyroid hormone receptor beta (Homo sapiens) (UniProt P10828). The test can be described thus: qHTS assay for small molecule antagonists of thyroid hormone receptor beta signaling (AID 588547; active = well fitted inhibition curve with a large enough effect in the signal ratio, with a control signal flat, not every such curve was filed as active; the % refers to the signal ratio;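 note: cells stimulated with 0.4 nM T3 agonist during compound exposure; series mostly up to about 77 µM; % is set by controls: 0 for no effect and ±100 for the full control effect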). The following applies: TR-UAS-bla HEK293, beta-lactamase ratio, antagonist mode, 18 h. An outline of the steps: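 Inhibition of T3-driven (0.4nM final) beta-lactamase reporter activity was measured over 0.59 nM to 92 uM compound after 18 h at 37 C. The cells were GripTite HEK293 TR-UAS-bla in charcoal/dextran-stripped serum, with CCF4 ratio read-out and IC50 from Hill fits.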
Sequence of Thyroid hormone receptor beta (Homo sapiens) (P10828 whole entry, looked up): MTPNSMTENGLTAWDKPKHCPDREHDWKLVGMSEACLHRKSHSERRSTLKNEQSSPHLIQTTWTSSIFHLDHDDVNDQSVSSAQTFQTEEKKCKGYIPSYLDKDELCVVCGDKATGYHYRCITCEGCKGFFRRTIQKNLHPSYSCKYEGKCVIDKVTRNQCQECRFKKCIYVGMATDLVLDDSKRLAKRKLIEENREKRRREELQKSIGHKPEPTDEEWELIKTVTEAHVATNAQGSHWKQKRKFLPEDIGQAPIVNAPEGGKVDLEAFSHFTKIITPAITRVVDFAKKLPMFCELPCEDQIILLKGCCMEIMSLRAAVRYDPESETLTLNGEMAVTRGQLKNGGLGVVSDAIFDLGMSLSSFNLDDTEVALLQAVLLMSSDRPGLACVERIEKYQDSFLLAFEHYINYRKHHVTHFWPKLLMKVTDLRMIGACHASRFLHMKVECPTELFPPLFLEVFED

The nature of test [11]: qHTS assay for small molecule activators of the p53 signaling pathway (AID 651743; active = well fitted activation curve with a large enough effect in the signal ratio, not every such curve was filed as active; the % refers to the signal ratio; note: series mostly up to about 92 µM; % of control where 0% means no effect). The following applies: HCT-116 p53RE-bla, beta-lactamase FRET ratio, 16 h; activation: stronger effect = higher value. Summed up:
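Read-out is fluorescence intensity from the LiveBLAzer B/G FRET substrate, added for 2 hours at room temperature after HCT-116 p53RE-bla cells had been incubated with compounds for 16 hours at 37 C.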

A short description of test [12]: qHTS assay for environmental chemicals that activate the Aryl hydrocarbon Receptor (AhR) signaling pathway (AID 651777; active = well fitted curve in the direction sought with a large enough effect; an effect the other way counts as inactive or inconclusive; note: % of control where 0% means no effect; nearly all actives have a fitted effect of over 15% in size). Particulars: 1A2-DRE human hepatoma cells, luciferase, 24 h; activation: stronger effect = higher value. An outline of the steps:
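Luminescence (One-Glo, 30 min, room temperature) reports AhR-driven luciferase in stably transfected human hepatoma cells bearing DRE and CYP1A2 promoter. Cells (1,200/well) were treated with compound for 24 hr at 37 C in qHTS format.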

Test [13] concerns the target Peroxisome proliferator-activated receptor alpha (Homo sapiens) (UniProt Q07869). Put plainly: qHTS assay for small molecule agonists of the peroxisome proliferator-activated receptor alpha (PPARalpha) signaling pathway (AID 651778; active = well fitted curve in the direction sought with a large enough effect; an effect the other way counts as inactive or inconclusive; note: % of control where 0% means no effect). The following applies: PathHunter PPARalpha complementation, chemiluminescence, 6 h; max response: stronger effect = higher value. Summed up:
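Chemiluminescence from complemented enzyme reported PPARalpha activation in cells after 6 hr of compound treatment at 37 C. The detection reagent was incubated for 60 min at room temperature, and compounds were scored as agonists.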

A short description of test [14]: qHTS assay for small molecule agonists of the antioxidant response element (ARE) signaling pathway measured by Nrf2-dependant transcriptional activity (AID 720636; active = well fitted curve in the direction sought with a large enough effect in the repeat runs; an effect the other way counts as inactive or inconclusive; note: % of control where 0% means no effect). Summed up:
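Nrf2-dependent transcription read as ONE-Glo luciferase signal from ARE-luc HepG2 reporter cells after 16 hr compound treatment at 37 C, 5% CO2, in assay medium with 1% dialyzed FBS.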

Test [15] can be described thus: qHTS assay for small molecule agonists of the antioxidant response element (ARE) signaling pathway measured by Nrf2-dependant transcriptional activity - cell viability counter screen (AID 720653; active = well fitted curve in the direction sought with a large enough effect in the repeat runs; an effect the other way counts as inactive or inconclusive; note: potency is the fitted concentration of half-maximal effect; for max response: % is set by controls: 0 for no effect and ±100 for the full control effect). The following applies: ARE-bla HepG2 viability, CellTiter-Glo ATP luminescence, 16 h; max response: stronger effect = lower value. Summed up: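 Cytotoxicity counter screen: intracellular ATP quantified by CellTiter-Glo luminescence in the same ARE-bla HepG2 plates, after 16 h compound exposure and a 2 h beta-lactamase substrate step.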

Test [16] in a line: qHTS assay for cell viability of HEK293 cells (AID 743288; active = well fitted curve in the direction sought with a large enough effect; an effect the other way counts as inactive or inconclusive; note: nearly all actives have a fitted effect of over 50% in size; note: potency is the fitted concentration of half-maximal effect; for max response: % is set by controls: 0 for no effect and ±100 for the full control effect). The following applies: ATP luminescence (CellTiter-Glo), 18 h; max response: stronger effect = lower value. Summed up: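 HEK293 parental, 2,000 cells/well; ≥5 h pre-incubation 37 C; pintool compound addition; 18 h, 37 C; CellTiter-Glo 30 min RT; luminescence read.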
Test [17] is described as follows: qHTS assay for cell viability of the p53RE-bla HCT-116 cell line (AID 743292; active = well fitted curve in the direction sought with a large enough effect; an effect the other way counts as inactive or inconclusive; note: % is set by controls: 0 for no effect and ±100 for the full control effect; nearly all actives have a fitted effect of over 55% in size). An outline of the steps: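 ATP-based luminescent viability (CellTiter-Glo, 30 min RT) after 16 h compound treatment at 37 C of p53RE-bla HCT-116 cells, seeded at 4,000 cells/well and rested 5 h before dosing.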
Test [18] concerns the target Nuclear receptor subfamily 1 group I member 2 (Rattus norvegicus) (UniProt Q9R1A7). The test can be described thus: qHTS assay for small molecule activators of the rat pregnane X receptor (rPXR) signaling pathway (AID 651751; call rule not given here; note: 0% is about no effect). The following applies: rPXR reporter cells, luciferase (One-Glo), 24 h.
Test [19] deals with Peroxisome proliferator-activated receptor delta (Homo sapiens) (UniProt Q03181). The test can be described thus: qHTS assay for small molecule agonists of peroxisome proliferator-activated receptor delta signaling (AID 588534).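 Note: 0% = DMSO basal wells and 100% = positive control agonist at 10 µM.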 Summed up:
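Cells carrying a PPAR-delta beta-lactamase reporter were treated with compounds for 18 h at 37 °C in agonist mode. CCF4 fluorescence was read after 2 h; EC50 and efficacy from Hill fits.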

Test [20] is described as follows: qHTS assay for small molecule agonists of the antioxidant response element (ARE) signaling pathway (AID 651741; active = well fitted activation curve with a large enough effect in the signal ratio; the % refers to the signal ratio; note: % of control where 0% means no effect). An outline of the steps:
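Quantitative HTS in HepG2 cells stably expressing an ARE-beta-lactamase reporter; 16 h compound exposure at 37 C, followed by 2 h room-temperature incubation with LiveBLAzer B/G FRET substrate and fluorescence measurement.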

Sequence of Peroxisome proliferator-activated receptor delta (Homo sapiens) (Q03181 whole entry, looked up): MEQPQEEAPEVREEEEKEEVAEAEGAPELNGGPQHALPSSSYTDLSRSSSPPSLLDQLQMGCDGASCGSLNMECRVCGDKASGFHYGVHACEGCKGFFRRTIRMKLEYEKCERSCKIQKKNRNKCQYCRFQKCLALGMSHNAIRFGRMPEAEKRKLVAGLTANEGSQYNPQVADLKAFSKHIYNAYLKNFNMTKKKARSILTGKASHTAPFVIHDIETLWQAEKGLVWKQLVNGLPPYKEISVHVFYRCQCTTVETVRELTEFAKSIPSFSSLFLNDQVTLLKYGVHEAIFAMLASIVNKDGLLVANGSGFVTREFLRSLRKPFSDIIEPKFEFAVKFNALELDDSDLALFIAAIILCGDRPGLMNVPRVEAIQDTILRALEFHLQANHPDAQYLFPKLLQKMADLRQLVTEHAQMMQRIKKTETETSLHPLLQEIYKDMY
Sequence of Peroxisome proliferator-activated receptor alpha (Homo sapiens) (Q07869 whole entry, looked up): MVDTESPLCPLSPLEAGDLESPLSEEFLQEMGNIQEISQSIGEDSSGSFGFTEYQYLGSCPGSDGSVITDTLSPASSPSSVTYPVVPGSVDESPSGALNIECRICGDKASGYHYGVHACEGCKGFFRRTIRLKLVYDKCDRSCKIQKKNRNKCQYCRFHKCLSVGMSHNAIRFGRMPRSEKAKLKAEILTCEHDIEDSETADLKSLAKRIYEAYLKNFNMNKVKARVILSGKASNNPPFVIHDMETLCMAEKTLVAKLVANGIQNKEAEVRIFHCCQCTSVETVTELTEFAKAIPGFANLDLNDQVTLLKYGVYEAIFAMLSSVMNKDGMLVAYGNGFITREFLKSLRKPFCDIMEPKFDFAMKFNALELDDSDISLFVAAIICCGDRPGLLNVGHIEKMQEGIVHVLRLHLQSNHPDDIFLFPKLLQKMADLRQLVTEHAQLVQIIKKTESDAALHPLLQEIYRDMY
Sequence of Nuclear receptor subfamily 1 group I member 2 (Rattus norvegicus) (Q9R1A7 whole entry, looked up): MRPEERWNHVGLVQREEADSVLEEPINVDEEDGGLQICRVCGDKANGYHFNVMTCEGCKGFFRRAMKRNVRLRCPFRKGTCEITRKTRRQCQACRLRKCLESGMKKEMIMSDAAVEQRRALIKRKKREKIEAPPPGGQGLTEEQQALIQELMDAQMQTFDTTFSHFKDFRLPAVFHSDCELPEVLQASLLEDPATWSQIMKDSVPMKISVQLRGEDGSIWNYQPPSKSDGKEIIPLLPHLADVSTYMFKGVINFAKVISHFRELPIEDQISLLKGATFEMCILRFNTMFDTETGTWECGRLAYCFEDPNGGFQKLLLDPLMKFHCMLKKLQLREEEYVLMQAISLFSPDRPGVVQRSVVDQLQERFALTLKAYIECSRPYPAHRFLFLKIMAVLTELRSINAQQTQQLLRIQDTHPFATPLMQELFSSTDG
Sequence of Retinoic acid receptor RXR-alpha (Homo sapiens) (P19793 whole entry, looked up): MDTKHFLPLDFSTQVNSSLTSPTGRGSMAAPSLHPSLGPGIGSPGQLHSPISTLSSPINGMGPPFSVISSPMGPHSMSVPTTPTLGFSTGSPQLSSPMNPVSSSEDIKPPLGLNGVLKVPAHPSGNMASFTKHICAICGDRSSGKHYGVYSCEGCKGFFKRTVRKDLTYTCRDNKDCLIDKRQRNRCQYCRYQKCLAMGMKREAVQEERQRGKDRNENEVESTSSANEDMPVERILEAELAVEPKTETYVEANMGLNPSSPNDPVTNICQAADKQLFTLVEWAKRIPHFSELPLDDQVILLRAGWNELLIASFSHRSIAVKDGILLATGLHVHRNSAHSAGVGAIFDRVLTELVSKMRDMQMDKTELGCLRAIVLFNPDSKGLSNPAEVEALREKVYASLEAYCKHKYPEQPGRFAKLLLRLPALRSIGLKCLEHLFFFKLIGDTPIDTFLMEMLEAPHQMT
Sequence of Bile acid receptor (Homo sapiens) (Q96RI1 whole entry, looked up): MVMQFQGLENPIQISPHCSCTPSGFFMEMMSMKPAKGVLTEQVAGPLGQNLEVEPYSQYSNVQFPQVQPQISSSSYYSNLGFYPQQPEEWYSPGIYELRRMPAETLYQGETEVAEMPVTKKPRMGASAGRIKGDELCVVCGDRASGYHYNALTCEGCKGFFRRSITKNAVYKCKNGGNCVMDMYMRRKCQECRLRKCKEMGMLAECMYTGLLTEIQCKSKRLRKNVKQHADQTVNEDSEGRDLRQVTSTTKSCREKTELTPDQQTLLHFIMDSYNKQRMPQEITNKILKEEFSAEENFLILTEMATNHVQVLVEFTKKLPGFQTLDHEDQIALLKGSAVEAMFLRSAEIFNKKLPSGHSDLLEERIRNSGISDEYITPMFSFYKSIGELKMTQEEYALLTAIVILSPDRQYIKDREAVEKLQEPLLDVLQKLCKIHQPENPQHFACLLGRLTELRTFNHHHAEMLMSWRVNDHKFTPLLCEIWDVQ

`CC(C)COP(=O)(OCC(C)C)OCC(C)C`: the Potency entry in test [1], in test [4], in test [6], in test [7], in test [14] and in test [17] was “inactive” throughout. The activation in test [2] is 4.76% (inactive); in test [11], -2.4% (inactive); in [12], -1.96% (inactive). Besides, the max response is 21.8% in test [3]; -13.9% in test [8]; 3.45% (inactive) in test [9]; -1.01% (inactive) in [13]; -13.2% (inactive) in test [15]; -10% (inactive) in test [16]. The max response in [18] is -5.22% (inactive). For the same compound, in test [5], the compound was called inactive. Also, the activity change % (negative = inhibition) in test [10] is -6.4% (inactive).

`O=[N+]([O-])c1cc(C(F)(F)F)c(Cl)c([N+](=O)[O-])c1Nc1ncc(C(F)(F)F)cc1Cl`: the Potency in [1] was 25.1 µM (active); in [15] it was 35.5 µM (active); in [16], 35.5 µM (active). For the same compound, in test [2], the activation was 2.48% (inactive). Besides, in [19], the compound was called inactive. Besides, the max response in [13] is -9.03% (inactive). In addition, the Potency entry in [14] is “inactive”.

Turning to `CSc1nnc(C(C)(C)C)c(=O)n1N`, the Potency result in [1], in test [4], in [7], in [20], in [14] and in [17] was “inactive” each time. Also, the results for the activation in test [2] and in [11] were -6.5% (inactive) and -4.16% (inactive), respectively. The compound was called inactive in test [19] and in test [5]. Also, the max response in test [3] was -34.1%; in [8], -12%; in test [9], 6.64% (inactive); in test [13], -2.71% (inactive); in test [15], 6.99% (inactive); in test [16], -4.13% (inactive). Moreover, in test [18], the max response was 0.612% (inactive). Moreover, the Potency in test [6] is 39.8 µM (active). Also, in test [10], the activity change % (negative = inhibition) was -9.71% (inactive).

For the compound `CC(Oc1cccc(Cl)c1)C(=O)O` (centres undefined), the Potency entry in test [1], in test [4], in test [6], in test [7], in [14] and in [17] was “inactive” in each case. The activation in [2] was 0.618% (inactive); in test [11] it was 0.409% (inactive); in test [12], -0.19% (inactive). The call in test [19] and in [5] was inactive. The max response in test [3] was 47.7%; in test [8] it was -2.12%; in [9], -12.8% (inactive); in [13] it was -0.485% (inactive); in [15], -0.643% (inactive); in [16] it was -4.52% (inactive). Besides, the max response in test [18] is -1.92% (inactive). For the same compound, in [10], the activity change % (negative = inhibition) is 10.2% (inactive).

For the compound `CO/N=C(/C1=NOCCO1)c1ccccc1Oc1ncnc(Oc2ccccc2Cl)c1F`, in [1], the Potency is 35.5 µM (active). In test [2], the activation was 7.75% (inactive). Also, the max response in test [13] is 18.3% (inactive); in test [15], 16.2% (inactive); in [16], 6.13% (inactive).

Take `CN/C(=N/[N+](=O)[O-])NCC1CCOC1` (centres undefined): the Potency entry in [1], in [4], in [6], in [7], in test [20] and in [14] was “inactive” each time. Moreover, the activation in test [2] was -2.75% (inactive); in test [11], 3.08% (inactive); in test [12], -0.372% (inactive). Further, the call in test [19] and in test [5] was inactive. Besides, the max response in test [3] was 22.2%; in test [13], -0.384% (inactive); in test [15] it was -9.26% (inactive); in [16] it was -6.54% (inactive). In addition, the activity change % (negative = inhibition) in test [10] is -1.83% (inactive).

For the compound `CN1COCN(Cc2cnc(Cl)s2)/C1=N\[N+](=O)[O-]`, the Potency result in test [1], in test [4], in [6], in test [14] and in [17] was “inactive” throughout. Besides, the compound was classed as inactive in [19]. Further, the max response in test [3] was -72.6%; in test [8], -4.43%; in [13] it was -1.32% (inactive); in test [15], -21.4% (inactive); in [16], -0.262% (inactive); in test [18] it was -0.267% (inactive). For the same compound, the activity change % (negative = inhibition) in test [10] is -19.4% (inactive). Besides, the figures for the activation in test [11] and in [12] were -3.46% (inactive) and -0.335% (inactive), respectively.
